Experimental data from PubChem BioAssay (NCATS).
Results filed as inconclusive are left out. Calls of active or inactive are those of the source. Unless noted, the call rests on the fitted dose curve; in most records, active means well fitted curve in the direction sought with a large enough effect; inconclusive means small, poorly fitted or top-dose-only effect, or another doubt; inactive means no such curve, though single readings can be large; an effect the other way counts as inactive or inconclusive.

Key:
[1] = biological target: Lysosomal acid glucosylceramidase (Homo sapiens) (UniProt P04062); experiment: Glucocerebrosidase-p2 (AID 348; in the data active means potency below about 10 µM; further: potency means the concentration at half of the fitted maximal effect); conditions: purified GBA, blue fluorogenic substrate, 40 min
Procedure, shortened: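 Normal human glucocerebrosidase (0.2 nM) with blue fluorogenic substrate (80 uM final) in citrate/phosphate pH 5.9 with 10mM sodium taurocholate, 0.01% tween-20; 40 min RT, NaOH/glycine stop; fluorescence Ex 365/Em 440; AC50 from a titration from 0.6 nM upwards.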

[2] = AP1 Signaling Pathway (AID 357; active means well fitted curve in either direction with a large enough effect, not every such curve was filed as active; further: on the % scale 0 is the no-effect control and ±100 the full control effect); conditions: ME-180 AP-1-bla reporter, EGF-induced, beta-lactamase ratio, 5 h; at 7.69 µM (top of the series) unless noted
Procedure, shortened: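 ME-180 cells with beta-lactamase reporter under AP-1 response element, stimulated with EC50 EGF; compounds tested in titration series, 5 h at 37 °C. CCF4 substrate added 2.5 h at room temperature; 460/530 nm emission ratio gave %activity and AC50.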

[3] = biological target: Cytochrome P450 1A2 (Homo sapiens) (UniProt P05177); experiment: p450-cyp1a2 (AID 410; calls by dose curve; further: potency means the concentration at half of the fitted maximal effect); conditions: recombinant CYP1A2, luciferin-ME demethylation, luminescence; series mostly up to 57 µM
Procedure, shortened: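 O-Demethylation of luciferin 6' methyl ether by human CYP1A2 is monitored as luciferase luminescence. Substrate sits at Km (100uM); enzyme is 20nM. Values are scaled to 57 uM furafylline as maximal inhibition.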

[4] = NFAT Signaling Pathway (AID 444; active means well fitted curve in either direction with a large enough effect, not every such curve was filed as active;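 further: carbachol stimulus at about its EC50 of 1 µM final; on the % scale 0 is the no-effect control and ±100 the full control effect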); conditions: Jurkat NFAT-bla M1, carbachol, beta-lactamase ratio, 5 h; at 7.69 µM (top of the series) unless noted
Procedure, shortened: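 Jurkat cells with NFAT-driven β-lactamase reporter and co-expressed M1 receptor, stimulated with carbachol (final 1 uM, ~EC50), compound titration, 5 h at 37 °C. CCF4 loaded 1 h at RT; 460/530 nm ratio gave %activity and AC50.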

[5] = Stat Signaling Pathway (AID 446; active means well fitted curve in either direction with a large enough effect, not every such curve was filed as active;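 further: ME-180 cervical cancer cells given 40 pM IL-6 alongside compound; SIE-controlled beta-lactamase reporter measured as 460/530 nm FRET emission ratio; on the % scale 0 is the no-effect control and ±100 the full control effect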); conditions: ME-180 (cervical carcinoma) SIE beta-lactamase reporter, IL-6 stimulated, 5 h; at 7.69 µM (top of the series) unless noted
Procedure, shortened: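 FRET read-out (405 nm excitation, 460/530 nm emission) of a beta-lactamase reporter under a STAT-inducible element in ME-180 cervical carcinoma cells. Cells with compound receive 40 pM IL-6 for 5 h. Values are normalised to AC90 stimulation and AC90 JAK-inhibitor controls.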

[6] = biological target: Glucocorticoid receptor (Homo sapiens) (UniProt P04150); experiment: GR-GFP Redistribution (AID 450;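 active means compounds whose dose series gives a full or clear partial fitted curve of increased nuclear translocation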; further: potency means the concentration at half of the fitted maximal effect); conditions: U2OS GR-GFP nuclear translocation, laser cytometry, 2 h
[7] = biological target: Glucocorticoid receptor (Homo sapiens) (UniProt P04150); experiment: GR-EFC Redistribution (AID 451; calls by dose curve; further: potency means the concentration at half of the fitted maximal effect); conditions: CHO-K1 GR-EFC translocation, beta-gal luminescence, 2 h
Procedure, shortened: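 CHO-K1 cells expressing nuclear EA and GR-ED fragments of b-gal; compounds titrated up to 46 uM final, 2 h at 37 C. GR nuclear translocation read as complemented b-gal luminescence after 1 h RT detection.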

[8] = biological target: Mitogen-activated protein kinase 10 (Mus musculus) (UniProt Q61831); experiment: JNK3 AlphaScreen Assay (AID 530; active means well fitted curve in either direction with a large enough effect, not every such curve was filed as active;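 further: kinase came from lysate of stimulated human HepG2 cells; signal reports phosphorylation of biotinylated GST-cJun 1-79 at Ser73 with 10 µM ATP; on the % scale 0 is the no-effect control and ±100 the full control effect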); conditions: JNK3 lysate, c-Jun phosphorylation; series mostly up to 57.1 µM
Procedure, shortened: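 Activity was read by AlphaScreen after JNK3-containing HepG2 lysate (cytokine pre-activated) phosphorylated biotinylated GST-cJun with 10 uM ATP at room temperature. Phospho-Ser73 cJun antibody with Protein-A acceptor beads provided detection.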

[9] = biological target: Cytochrome P450 3A4 (Homo sapiens) (UniProt P08684); experiment: qHTS Assay for Activators of Cytochrome P450 3A4 (AID 885); conditions: recombinant CYP3A4, Luciferin-PPXE luminescence, 60 min; series mostly up to 57.1 µM; further: nearly all actives have a fitted effect of over 65% in size
Procedure, shortened: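 Luminescent readout of luciferin formed from 25 uM Luciferin-PPXE (KM level) by 20 nM CYP3A4 in 200 mM KPO4, with 60 min NADPH-driven reaction at room temperature after 10 min compound exposure. Ketoconazole (57 uM) defined 100% inhibition.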

[10] = biological target: Cytochrome P450 2D6 (Homo sapiens) (UniProt P10635); experiment: qHTS Assay for Inhibitors and Substrates of Cytochrome P450 2D6 (AID 891); conditions: recombinant CYP2D6, luciferin-ME EGE luminescence; series mostly up to 57.1 µM; further: potency means the concentration at half of the fitted maximal effect; nearly all actives have a fitted effect of over 60% in size
Procedure, shortened: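 Luminescent read-out of luciferin formed by 5 nM human CYP2D6 demethylating 30 uM Luciferin-ME EGE (Km level) over 60 min at room temperature after NADPH regeneration addition. Data normalized to full inhibition by 1.43 uM quinidine.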

[11] = biological target: Dual specificity protein kinase CLK4 (Homo sapiens) (UniProt Q9HAZ1); experiment: qHTS Assay for Inhibitors of CDC-like Kinase 4 (Kinase-Glo Assay) (AID 1770); conditions: recombinant Clk4, Kinase-Glo ATP depletion luminescence; series mostly up to 66.7 µM; further: nearly all actives have a fitted effect of over 65% in size; further: potency means the concentration at half of the fitted maximal effect
Procedure, shortened: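 Inhibition was judged from remaining ATP, measured by Ultra-Glo luciferase bioluminescence after Clk4 (25 nM) had acted on RS peptide at 1 uM ATP for 4.5 hours, room temperature.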

[12] = biological target: Dual specificity protein kinase CLK4 (Homo sapiens) (UniProt Q9HAZ1); experiment: qHTS Assay for Inhibitors of CDC-like Kinase 4 (ADP-Glo Assay) (AID 1771); conditions: recombinant CLK4, ADP-Glo luminescence; series mostly up to 80 µM; further: nearly all actives have a fitted effect of over 70% in size; further: potency means the concentration at half of the fitted maximal effect
Procedure, shortened: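 Compounds are pin-transferred onto substrate mix (100 uM RS peptide, 1 uM ATP), then 25 nM Clk4 is added. After 1 hr at room temperature, ADP-Glo reagent runs 45 min, detection reagent 30 min, then luminescence is read.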

[13] = biological target: Dual specificity protein kinase CLK4 (Homo sapiens) (UniProt Q9HAZ1); experiment: qHTS Assay for Inhibitors of CDC-like Kinase 4 (ADP-FP Assay) (AID 1795); conditions: Transcreener ADP fluorescence polarization; series mostly up to 50 µM;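 further: recombinant human CLK4 phosphorylating RS repeat peptide at 1 µM ATP; on the % scale 0 is the no-effect control and ±100 the full control effect; nearly all actives have a fitted effect of over 60% in size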
Procedure, shortened: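 Inhibition of ADP formation by 6.25 nM Clk4 is measured using 1 uM ATP and 100 uM RS repeat peptide over one hour. Produced ADP displaces a fluorescent tracer from antibody, lowering polarization.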

[14] = biological target: Ubiquitin carboxyl-terminal hydrolase 1 (Homo sapiens) (UniProt O94782); experiment: Inhibitors of USP1/UAF1: Pilot qHTS (AID 504865); conditions: purified USP1/UAF1, Ub-rhodamine cleavage fluorescence; series mostly up to 54.9 µM;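 further: rhodamine fluorescence freed from ubiquitin-rhodamine substrate followed over time; top concentration of the series differs between compounds; on the % scale 0 is the no-effect control and ±100 the full control effect; nearly all actives have a fitted effect of over 35% in size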
Procedure, shortened: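 Kinetic fluorescence assay: 1nM USP1/UAF1, 15 min compound preincubation, then 150nM Ub-Rho; 480/540 nm.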

[15] = Primary qHTS for small molecule stabilizers of the endoplasmic reticulum resident proteome: Secreted ER Calcium Modulated Protein (SERCaMP) assay (AID 1508630); conditions: SH-SY5Y GLuc-SERCaMP (Gaussia luciferase released on ER calcium loss) secretion, thapsigargin, luminescence; series mostly up to 38.4 µM; further: on the % scale 0 is the no-effect control and ±100 the full control effect
Procedure, shortened: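 The SH-SY5Y reporter protocol was run at 3 concentrations up to 38.3 uM (primary) or 11 concentrations (follow-up): 16 h compound, 100 nM thapsigargin for 4 h, then extracellular luciferase luminescence.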

[16] = biological target: Cytochrome P450 3A4 (Homo sapiens) (UniProt P08684); experiment: qHTS Assay for Inhibitors and Substrates of Cytochrome P450 3A4 (AID 884); conditions: recombinant CYP3A4, Luciferin-PPXE luminescence; series mostly up to 57.1 µM; further: potency means the concentration at half of the fitted maximal effect; nearly all actives have a fitted effect of over 50% in size
Procedure, shortened: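 Luminescent readout of luciferin produced by CYP3A4 (20 nM) dealkylation of Luciferin-PPXE, 25 uM (its KM). NADPH-driven reaction ran 60 min at RT after 10 min compound preincubation; data scaled to 57 uM ketoconazole as 100% inhibition.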

[17] = biological target: Cytochrome P450 2C19 (Homo sapiens) (UniProt P33261); experiment: qHTS Assay for Inhibitors and Substrates of Cytochrome P450 2C19 (AID 899); conditions: recombinant CYP2C19, luciferin-H EGE luminescence; series mostly up to 57.1 µM; further: potency means the concentration at half of the fitted maximal effect; nearly all actives have a fitted effect of over 60% in size
Procedure, shortened: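 5 nM human CYP2C19 with 10uM Luciferin-H EGE (at KM) in 50mM KPO4, compound preincubated 10 min at 37C, then NADPH regeneration for 60 min at 37C. Luciferin read by luminescence after detection reagent; normalized to 57uM ketoconazole as full inhibition.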

[18] = biological target: 3',5'-cyclic-AMP phosphodiesterase 4B (Homo sapiens) (UniProt Q07343); experiment: qHTS Assay for Inhibitors of PDE-IV (AID 607; active means well fitted activation curve with a large enough effect in the main read-out, with a control signal flat, not every such curve was filed as active; further: % of control where 0% means no effect); conditions: HEK293 ACTOne CNG channel cells, membrane potential fluorescence; series mostly up to 22.9 µM
Procedure, shortened: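 Cell-based read-out of cAMP via a modified cyclic nucleotide-gated channel and membrane potential dye (535/590 nm) in HEK293 cells expressing PDE4 endogenously. Compounds tested up to 22.9 uM final; 100 uM RO 20-1724 reference.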

Glucocorticoid receptor (Homo sapiens), sequence (P04150 whole entry, looked up, the tested form may be a part): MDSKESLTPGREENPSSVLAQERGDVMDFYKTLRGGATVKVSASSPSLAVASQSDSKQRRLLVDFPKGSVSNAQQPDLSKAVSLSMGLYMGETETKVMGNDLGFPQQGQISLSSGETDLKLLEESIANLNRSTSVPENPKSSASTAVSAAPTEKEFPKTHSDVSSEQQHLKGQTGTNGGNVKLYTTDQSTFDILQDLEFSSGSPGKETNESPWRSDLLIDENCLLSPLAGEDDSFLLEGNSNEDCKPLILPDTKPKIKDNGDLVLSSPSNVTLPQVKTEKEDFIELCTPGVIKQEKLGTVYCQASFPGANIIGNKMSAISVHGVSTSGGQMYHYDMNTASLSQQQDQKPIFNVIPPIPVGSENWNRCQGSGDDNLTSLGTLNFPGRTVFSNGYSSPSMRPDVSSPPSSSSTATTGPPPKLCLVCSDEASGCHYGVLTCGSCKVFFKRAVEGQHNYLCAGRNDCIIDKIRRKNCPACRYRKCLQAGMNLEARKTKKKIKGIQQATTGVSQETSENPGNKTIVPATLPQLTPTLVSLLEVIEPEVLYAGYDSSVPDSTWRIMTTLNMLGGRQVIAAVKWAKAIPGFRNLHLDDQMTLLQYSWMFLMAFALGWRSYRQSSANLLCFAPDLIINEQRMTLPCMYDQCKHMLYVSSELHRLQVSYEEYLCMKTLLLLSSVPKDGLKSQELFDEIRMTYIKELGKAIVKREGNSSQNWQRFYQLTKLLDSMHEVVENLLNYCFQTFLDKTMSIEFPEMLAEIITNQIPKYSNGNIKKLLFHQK
Cytochrome P450 3A4 (Homo sapiens), sequence (P08684 whole entry, looked up): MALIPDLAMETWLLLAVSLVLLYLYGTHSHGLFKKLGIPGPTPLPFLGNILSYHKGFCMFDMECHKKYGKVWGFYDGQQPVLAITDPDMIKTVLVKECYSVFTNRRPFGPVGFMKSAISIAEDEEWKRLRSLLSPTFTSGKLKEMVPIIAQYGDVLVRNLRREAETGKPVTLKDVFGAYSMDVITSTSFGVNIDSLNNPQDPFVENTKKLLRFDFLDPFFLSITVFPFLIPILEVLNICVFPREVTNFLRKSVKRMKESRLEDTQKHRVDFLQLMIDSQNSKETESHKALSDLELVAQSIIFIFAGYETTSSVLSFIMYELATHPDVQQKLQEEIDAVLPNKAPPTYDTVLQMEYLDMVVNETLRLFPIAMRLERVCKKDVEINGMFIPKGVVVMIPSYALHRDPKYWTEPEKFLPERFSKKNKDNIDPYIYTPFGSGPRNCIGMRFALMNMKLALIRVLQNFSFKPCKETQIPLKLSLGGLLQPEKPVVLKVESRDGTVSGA
Lysosomal acid glucosylceramidase (Homo sapiens), sequence (P04062 whole entry, looked up): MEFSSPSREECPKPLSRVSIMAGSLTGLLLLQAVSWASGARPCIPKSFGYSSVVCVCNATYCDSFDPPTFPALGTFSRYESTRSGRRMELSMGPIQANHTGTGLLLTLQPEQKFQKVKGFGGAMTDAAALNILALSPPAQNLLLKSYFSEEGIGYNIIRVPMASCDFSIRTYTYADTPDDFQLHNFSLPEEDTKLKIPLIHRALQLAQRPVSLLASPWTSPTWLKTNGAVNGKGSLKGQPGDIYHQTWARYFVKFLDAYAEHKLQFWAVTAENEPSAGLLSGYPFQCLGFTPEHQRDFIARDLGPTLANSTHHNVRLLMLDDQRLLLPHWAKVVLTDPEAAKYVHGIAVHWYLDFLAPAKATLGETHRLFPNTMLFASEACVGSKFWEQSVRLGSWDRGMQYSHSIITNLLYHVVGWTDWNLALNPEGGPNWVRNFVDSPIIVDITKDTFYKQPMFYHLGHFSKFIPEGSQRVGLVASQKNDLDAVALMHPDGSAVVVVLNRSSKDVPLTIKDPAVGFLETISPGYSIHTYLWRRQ
Ubiquitin carboxyl-terminal hydrolase 1 (Homo sapiens), sequence (O94782 whole entry, looked up): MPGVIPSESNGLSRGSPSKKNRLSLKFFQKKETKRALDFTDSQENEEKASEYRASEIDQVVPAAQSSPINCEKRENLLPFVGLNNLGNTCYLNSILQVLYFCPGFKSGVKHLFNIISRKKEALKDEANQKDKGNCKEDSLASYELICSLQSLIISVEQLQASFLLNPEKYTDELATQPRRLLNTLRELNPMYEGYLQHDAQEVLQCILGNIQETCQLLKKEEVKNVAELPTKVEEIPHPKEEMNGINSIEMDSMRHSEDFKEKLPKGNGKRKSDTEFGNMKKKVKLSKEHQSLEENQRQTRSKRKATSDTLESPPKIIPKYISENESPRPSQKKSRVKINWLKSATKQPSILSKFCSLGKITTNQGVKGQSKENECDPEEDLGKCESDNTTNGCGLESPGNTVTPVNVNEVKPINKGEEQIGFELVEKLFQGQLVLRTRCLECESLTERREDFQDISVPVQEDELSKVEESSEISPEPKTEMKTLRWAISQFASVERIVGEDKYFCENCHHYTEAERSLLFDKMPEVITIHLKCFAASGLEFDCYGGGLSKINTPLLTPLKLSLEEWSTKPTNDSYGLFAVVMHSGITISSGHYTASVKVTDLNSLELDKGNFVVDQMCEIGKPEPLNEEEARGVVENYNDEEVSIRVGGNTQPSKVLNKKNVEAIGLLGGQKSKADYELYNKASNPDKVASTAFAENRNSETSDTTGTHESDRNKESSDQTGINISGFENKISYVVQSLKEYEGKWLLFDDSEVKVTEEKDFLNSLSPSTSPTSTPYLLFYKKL
3',5'-cyclic-AMP phosphodiesterase 4B (Homo sapiens), sequence (Q07343 whole entry, looked up): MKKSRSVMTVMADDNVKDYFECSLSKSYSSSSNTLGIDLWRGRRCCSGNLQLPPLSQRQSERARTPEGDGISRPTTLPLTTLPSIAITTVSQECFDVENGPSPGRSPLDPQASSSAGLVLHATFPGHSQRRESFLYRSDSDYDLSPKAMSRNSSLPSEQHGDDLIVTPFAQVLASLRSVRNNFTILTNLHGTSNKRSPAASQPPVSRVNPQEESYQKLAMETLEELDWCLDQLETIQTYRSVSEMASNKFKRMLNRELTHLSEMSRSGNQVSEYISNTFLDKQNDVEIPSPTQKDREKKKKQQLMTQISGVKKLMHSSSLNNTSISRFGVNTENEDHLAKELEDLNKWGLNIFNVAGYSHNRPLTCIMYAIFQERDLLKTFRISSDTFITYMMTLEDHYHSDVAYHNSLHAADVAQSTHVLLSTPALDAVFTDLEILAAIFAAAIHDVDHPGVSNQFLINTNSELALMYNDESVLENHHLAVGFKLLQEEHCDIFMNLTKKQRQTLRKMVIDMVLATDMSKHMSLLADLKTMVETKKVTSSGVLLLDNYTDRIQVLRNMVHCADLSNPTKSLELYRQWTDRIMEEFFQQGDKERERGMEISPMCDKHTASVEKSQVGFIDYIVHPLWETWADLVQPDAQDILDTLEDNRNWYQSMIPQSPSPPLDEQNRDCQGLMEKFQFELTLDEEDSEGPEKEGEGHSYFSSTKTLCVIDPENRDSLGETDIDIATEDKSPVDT
Dual specificity protein kinase CLK4 (Homo sapiens), sequence (Q9HAZ1 whole entry, looked up): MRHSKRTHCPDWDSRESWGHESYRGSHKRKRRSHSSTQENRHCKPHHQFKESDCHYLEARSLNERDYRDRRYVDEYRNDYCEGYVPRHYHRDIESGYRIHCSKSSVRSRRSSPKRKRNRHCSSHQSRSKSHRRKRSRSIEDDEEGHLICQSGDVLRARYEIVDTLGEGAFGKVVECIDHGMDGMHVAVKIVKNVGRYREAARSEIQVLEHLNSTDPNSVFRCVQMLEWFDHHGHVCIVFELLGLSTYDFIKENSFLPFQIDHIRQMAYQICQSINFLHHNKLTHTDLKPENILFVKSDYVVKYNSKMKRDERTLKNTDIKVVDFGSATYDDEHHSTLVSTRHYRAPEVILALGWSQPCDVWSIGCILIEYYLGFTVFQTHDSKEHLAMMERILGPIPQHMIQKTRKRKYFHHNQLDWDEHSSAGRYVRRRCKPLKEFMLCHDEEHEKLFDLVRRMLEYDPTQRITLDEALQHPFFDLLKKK
Cytochrome P450 1A2 (Homo sapiens), sequence (P05177 whole entry, looked up): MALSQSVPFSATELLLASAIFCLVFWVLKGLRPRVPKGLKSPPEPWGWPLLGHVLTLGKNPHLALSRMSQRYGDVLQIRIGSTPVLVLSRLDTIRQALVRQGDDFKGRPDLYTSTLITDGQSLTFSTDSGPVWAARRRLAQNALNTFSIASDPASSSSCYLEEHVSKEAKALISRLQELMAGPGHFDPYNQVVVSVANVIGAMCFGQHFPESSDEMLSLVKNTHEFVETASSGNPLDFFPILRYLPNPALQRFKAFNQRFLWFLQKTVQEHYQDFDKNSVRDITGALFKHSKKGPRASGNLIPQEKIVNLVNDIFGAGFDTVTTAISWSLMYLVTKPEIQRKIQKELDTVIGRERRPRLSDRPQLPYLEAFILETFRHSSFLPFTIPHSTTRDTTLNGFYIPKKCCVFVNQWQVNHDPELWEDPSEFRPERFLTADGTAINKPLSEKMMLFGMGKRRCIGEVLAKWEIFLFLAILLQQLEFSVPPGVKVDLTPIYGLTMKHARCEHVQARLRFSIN
Cytochrome P450 2D6 (Homo sapiens), sequence (P10635 whole entry, looked up): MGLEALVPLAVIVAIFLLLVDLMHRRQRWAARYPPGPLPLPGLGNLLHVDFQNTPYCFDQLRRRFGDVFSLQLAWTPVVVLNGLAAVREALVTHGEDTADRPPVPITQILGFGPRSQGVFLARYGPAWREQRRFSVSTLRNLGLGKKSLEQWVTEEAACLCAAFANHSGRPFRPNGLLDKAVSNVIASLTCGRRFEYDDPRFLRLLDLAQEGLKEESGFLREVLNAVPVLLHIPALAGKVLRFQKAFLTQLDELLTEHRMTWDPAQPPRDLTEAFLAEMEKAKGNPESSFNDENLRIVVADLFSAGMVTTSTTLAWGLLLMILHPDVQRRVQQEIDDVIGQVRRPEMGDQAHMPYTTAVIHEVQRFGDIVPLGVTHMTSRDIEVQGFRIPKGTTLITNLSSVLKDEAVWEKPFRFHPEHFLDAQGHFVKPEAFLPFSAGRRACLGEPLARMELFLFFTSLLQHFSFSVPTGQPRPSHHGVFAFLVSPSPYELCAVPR

CN(C)Cc1ccccc1-c1nccc(N(C)Cc2ccco2)n1
inactive: Potency [1] > 11.4 µM | activity change, negative = inhibition [2] -20% | activity change, negative = inhibition [4] -23.2% | activity, negative = inhibition [5] 0.0679% | Potency [6] > 46 µM | Potency [7] > 46 µM | Potency [8] | Potency [9] | Potency [11] | Potency [12] | Potency [13] | Potency [14] | outcome [15]
active: Potency [3] 7.94 µM | Potency [10] 0.794 µM

CN(C)c1ccc(-c2cncnc2N(C)Cc2ccco2)cc1
inactive: Potency [1] > 11.4 µM | activity change, negative = inhibition [2] -22.2% | activity change, negative = inhibition [4] -8.48% | activity, negative = inhibition [5] -5.82% | Potency [6] > 46 µM | Potency [7] > 46 µM | Potency [9] | Potency [13] | Potency [14] | outcome [15]
active: Potency [3] 0.631 µM | Potency [16] 0.631 µM | Potency [17] 0.251 µM | Potency [11] 15.8 µM | Potency [12] 17.8 µM

CN(C)Cc1ccccc1-c1nc(NC2CC2)c2ccccc2n1
active: Potency [3] 5.01 µM | Potency [10] 3.98 µM
inactive: Potency [1] > 11.4 µM | activity change, negative = inhibition [2] 1.1% | activity change, negative = inhibition [4] -22.4% | activity, negative = inhibition [5] 7.64% | Potency [6] > 46 µM | Potency [7] > 46 µM | Potency [8] | Potency [9] | Potency [11] | Potency [12] | Potency [13] | Potency [14] | outcome [15]

COCCn1c(=O)cnc2cnc(Oc3cccc(Cl)c3)nc21
inactive: Potency [1] > 11.4 µM | activity change, negative = inhibition [2] 1.86% | activity change, negative = inhibition [4] 2.09% | activity, negative = inhibition [5] -13.2% | Potency [6] > 9.22 µM | Potency [7] > 46 µM | Potency [8] | Potency [18] | Potency [9] | Potency [11] | Potency [12] | Potency [13] | Potency [14] | outcome [15]
active: Potency [3] 3.16 µM

COc1ncc2nc(C)c(=O)n(-c3ccccc3)c2n1
inactive: Potency [1] > 11.4 µM | activity change, negative = inhibition [2] -2.25% | activity change, negative = inhibition [4] 2.66% | activity, negative = inhibition [5] -8.97% | Potency [6] > 9.22 µM | Potency [7] > 46 µM | Potency [8] | Potency [18] | Potency [9] | Potency [11] | Potency [12] | Potency [13] | Potency [14] | outcome [15]
active: Potency [3] 5.01 µM

CN(C)C(=O)c1ccc(-c2nccc(Nc3ccc(F)cc3)n2)cc1
active: Potency [3] 6.31 µM
inactive: Potency [1] > 11.4 µM | activity change, negative = inhibition [2] -14.3% | activity change, negative = inhibition [4] -12.1% | activity, negative = inhibition [5] -4.15% | Potency [6] > 46 µM | Potency [7] > 46 µM | Potency [8] | Potency [18] | Potency [9] | Potency [11] | Potency [12] | Potency [13] | Potency [14] | outcome [15]
